Experimental data reported in PubChem BioAssay (NCI).
Compounds without any hit were thinned out: in the full panel of roughly 79,000, 15% have a hit. No stated cut-off is given here; in the data, active means growth inhibition above about 70%; inactive means the rest.

How the values were obtained:
[1] = NCI Yeast Anticancer Drug Screen. Data for the rad50 strain (AID 155);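 further: 0% = growth of vehicle-only cultures of the same strain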; settings: S. cerevisiae rad50 strain growth inhibition; at 50.0 µM; hits give high values
Summary of the method: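 Genetically altered yeast (DNA repair pathway); compound treatment; growth inhibition vs vehicle ctrl.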

[2] = NCI Yeast Anticancer Drug Screen. Data for the mec2-1 strain (AID 157); settings: S. cerevisiae mec2-1 strain, at 50.0 µM, hits give high values
Summary of the method: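 Readout is yeast growth inhibition, normalised to vehicle-treated controls, in the mec2-1 strain exposed to compound.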

[3] = NCI Yeast Anticancer Drug Screen. Data for the sgs1 mgt1 strain (AID 161);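 further: 0% = growth of cultures given vehicle only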; settings: S. cerevisiae sgs1 mgt1 strain, at 50.0 µM, hits give high values
Summary of the method: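 Percent growth inhibition was derived by comparing compound-exposed mutant yeast with vehicle-exposed cultures. The strain carries alterations in DNA damage repair.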

[4] = NCI Yeast Anticancer Drug Screen. Data for the cln2 rad14 strain (AID 165);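 further: 0% = growth equal to vehicle treated cultures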; settings: S. cerevisiae cln2 rad14 strain, at 50.0 µM, hits give high values
Summary of the method: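 Relative to vehicle controls, growth inhibition of compound-treated cln2 rad14 yeast was recorded.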

[5] = NCI Yeast Anticancer Drug Screen. Data for the bub3 strain (AID 167); settings: S. cerevisiae bub3 mutant strain, at 50.0 µM, hits give high values
Summary of the method: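 Yeast carrying a defined mutation is treated with each compound, and growth is compared with that of vehicle-exposed cells to give inhibition.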

[6] = NCI Yeast Anticancer Drug Screen. Data for the mlh1 rad18 strain (AID 175); settings: S. cerevisiae mlh1 rad18 strain growth inhibition; at 50.0 µM; hits give high values
Summary of the method: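 Test agents were incubated with a yeast strain of defined genotype (DNA damage repair defect). Inhibition of growth was derived by comparison with vehicle-exposed cultures.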

Measured: growth inhibition

O=C1COC(=O)/C1=C/c1ccccc1
inactive: [1] -0.4% | [2] -7.85% | [3] -4.75% | [4] 2.3% | [5] -15.8% | [6] -1.05%

CCOC(=O)C1CC1OCc1ccccc1 (stereo not drawn)
inactive: [1] -0.2% | [2] 11.7% | [3] 4.9% | [4] -15.9% | [5] 4% | [6] 5.3%

O=[N+]([O-])c1ccc(/C(CBr)=N/N2CCCCCC2)cc1
inactive: [1] -1.05% | [2] -16.9% | [3] -19.7% | [4] 7.9% | [5] -15.8% | [6] -4.55%

CS/C(=N/S(=O)(=O)c1ccccc1)NNC(=S)Nc1ccc(C(C)C)cc1
inactive: [1] 14% | [2] -12.6% | [3] 27.2% | [4] 22.6% | [5] 28.3% | [6] 25.9%

CCN1C(=O)CC(SCCSC2CC(=O)N(CC)C2=O)C1=O (stereo not drawn)
inactive: [1] 16.7% | [2] -7.7% | [3] 6.25% | [4] -6.55% | [5] 13.7% | [6] -2.45%

COc1ccc(C(C#N)Cc2ccccc2)c([N+](=O)[O-])c1 (stereo not drawn)
inactive: [1] 17.6% | [2] -5.75% | [3] 4.8% | [4] -34.2% | [5] 0.45% | [6] 16.4%

C=C(C)C(=O)Nc1ccc(-n2[nH]c(C)c(N=Nc3ccc(N(C)C)cc3)c2=O)cc1
inactive: [1] 6.95% | [2] -5.5% | [3] -14.6% | [4] -36% | [5] -2.55% | [6] 1.85%

CC(=O)N1CCc2[nH]c3ccccc3c2CC1
inactive: [1] 10.9% | [2] -7.05% | [3] -4.55% | [4] 21.8% | [5] -3.1% | [6] 16.2%

CCCCCCCCCCCCCCCCSC(=N)N
inactive: [1] 25.2% | [2] 21.2% | [3] 55.8% | [4] 14.1% | [5] 40% | [6] 38%

N#C/C(=C\c1ccc(F)cc1)C(=O)O
inactive: [1] 13.2% | [2] 0.8% | [3] -7.9% | [4] 4.2% | [5] 8.5% | [6] 18.4%

C#CCI
inactive: [1] 20.9% | [2] 6.5% | [3] 6.95% | [4] 33.9% | [5] 7.35% | [6] 17.5%

CCOC(=O)c1ccnc(F)c1
inactive: [1] 3.8% | [2] -15.7% | [3] -6.15% | [4] -8.8% | [5] 1% | [6] 3.6%

CC(=O)OC1C[C@H]2C(OC(=O)c3ccccc3)C3C4(OC(C)=O)COC4C[C@H](OC(C)=O)[C@@]3(C)C(OC(C)=O)[C@H](OC(C)=O)C(=C1C)C2(C)C (stereo partly drawn)
inactive: [1] 41.2% | [2] 22.6% | [3] 31.7% | [4] 28.9% | [5] 26.4% | [6] 35.2%

CCC1=C(C)/C(=C/c2[nH]c(C)cc2C)N=C1C
inactive: [1] 5.5% | [2] 0.95% | [3] 3.65% | [4] -54.6% | [5] 0.25% | [6] 12.2%

CCOC(=O)Cc1nc(Cl)c2c(C)c(C)sc2n1
inactive: [1] 29.8% | [2] 5.6% | [3] 6.9% | [4] 20.2% | [5] 24.9% | [6] 40.5%

O=CN/C=C\c1cc(O)ccc1O
inactive: [1] 3.1% | [2] 4.45% | [3] -2.6% | [4] 21.4% | [5] 16.9% | [6] 13.1%

CCOC(=O)c1c(-c2ccc(Cl)cc2)c(C#N)c(=S)n(C2OC(COC(C)=O)C(OC(C)=O)C(OC(C)=O)C2OC(C)=O)c1C (stereo not drawn)
inactive: [1] -0.4% | [2] -8.75% | [3] -1.75% | [4] 24.1% | [5] 17.5% | [6] 5.7%

CN(C)c1ccc2[nH]cc(C(=O)O)c(=O)c2c1
inactive: [1] 4.15% | [2] 6.6% | [3] 10.3% | [4] -1.05% | [5] 28.8% | [6] 7.35%

CCCCCCCCCCCCCCCCCCC(CO)CO
inactive: [1] -22.4% | [2] -20.6% | [3] -8.65% | [4] -45% | [5] -10.2% | [6] 1.8%

O=C(c1ccccc1)c1cc[n+]([O-])cc1
inactive: [1] -5.6% | [2] -11.8% | [3] -18% | [4] -16.9% | [5] -8.7% | [6] 12.7%

CC(NC(=O)c1ccccc1)C1CCCCC1 (stereo not drawn)
inactive: [1] -5.2% | [2] -1.85% | [3] -1.4% | [4] -49.8% | [5] -12.7% | [6] 0.75%

Cn1c(=O)c2snnc2n(C)c1=O
inactive: [1] -2.75% | [2] -2.65% | [3] -2.65% | [4] -9.5% | [5] 2.9% | [6] -16.6%

CCOC(=O)N1OC2C=CC1CC2 (stereo not drawn)
inactive: [1] -7.45% | [2] -9.45% | [3] -12.1% | [4] 11.8% | [5] 3.45% | [6] 15.1%

Cc1cc(C(=O)O)ccc1C(=O)O
inactive: [1] -13.8% | [2] -31.6% | [3] -1.95% | [4] -39.4% | [5] -20.4% | [6] -25.1%

Fc1ccccc1-c1nnc(-c2ccccc2F)o1
inactive: [1] 1.65% | [2] 8.3% | [3] 6.85% | [4] 10.8% | [5] 48.2% | [6] 1.3%

N#C/C(C(=O)Nc1ccccc1)=C(/N)N1CCCC1
inactive: [1] 18.4% | [2] -15.7% | [3] 1.85% | [4] -5.65% | [5] -14.3% | [6] 25.6%

COc1ccc(Cl)cc1Cl
inactive: [1] 6.8% | [2] -6.45% | [3] -98% | [4] 14.2% | [5] 14.1% | [6] 26.6%

NC(=O)CNc1ccc(CC2CCOC2=O)cc1 (stereo not drawn)
inactive: [1] -7.45% | [2] -18.9% | [3] -5.9% | [4] 0.95% | [5] 0.6% | [6] -5.7%

CCOC(=O)Cc1ccc(OC)c(OC)c1
inactive: [1] 3.45% | [2] -7.05% | [3] 3.9% | [4] -17.1% | [5] -2.8% | [6] 1.4%

CC(C)CCCC(C)CCCl (stereo not drawn)
inactive: [1] 3.85% | [2] -1.1% | [3] -5.85% | [4] 1.95% | [5] 3.2% | [6] -0.2%

COC1=C(N=[N+]=[N-])C(=O)c2ccccc2C1=O
inactive: [1] 38% | [2] 8.95% | [3] 7.25% | [4] -34.2% | [5] -6.8% | [6] 16.1%

C(=C\c1cccs1)/c1csnn1
inactive: [1] 0.7% | [2] 15.7% | [3] 3.45% | [4] 12.8% | [5] -1.75% | [6] -7.55%

FC(F)(F)C1=NCCN1
inactive: [1] -0.5% | [2] -11.1% | [3] -2.85% | [4] 11.4% | [5] -2.45% | [6] -10.3%

CCSC(C#N)C(C)=O (stereo not drawn)
inactive: [1] 34.9% | [2] 22.1% | [3] 56.4% | [4] 38.5% | [5] 39% | [6] 42.6%

O=P1(O)c2ccccc2Oc2ccccc21
inactive: [1] -4% | [2] -2.2% | [3] 7.45% | [4] 2.9% | [5] -0.95% | [6] -44.5%

CCC1NC(N=Nc2ccc([N+](=O)[O-])cc2)(P(=O)(OC(C)C)OC(C)C)OC1=O (stereo not drawn)
inactive: [1] 44.5% | [2] -43.5% | [3] 16.1% | [4] -15.8% | [5] 17.5% | [6] 10.8%

CCOC(=O)C1CC(=O)c2cc(OC)c(OC)cc2C1c1ccc(OC)c(OC)c1 (stereo not drawn)
inactive: [1] 1.85% | [2] -14.1% | [3] 0.1% | [4] -29.7% | [5] 13.8% | [6] -26.4%

CN1C(=O)N(c2nc3ccccc3[nH]2)C(C)(C)C1=O
inactive: [1] 5.25% | [2] 1.9% | [3] -23.8% | [4] -6.4% | [5] 6.35% | [6] 18.6%
